How the values were obtained:
Assay in all cases: PBM binding z-score (relative to random genomic background probes); higher = stronger binding; sequences stand for … in GC…GCGATTGACAGCGTAGAATGAAGG
[1] = tested on: FXR:RXRa (NR concentration 270 nM, RXRa partner concentration 90 nM)
In short: (§1)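 Antibodies against each partner of ligand-free nuclear receptor dimers (one per run) detected binding on custom Agilent 4×180K protein-binding microarrays after 1 h incubation. The double-stranded probes had 34-nt variable regions carrying direct-repeat seeds, single-nucleotide variants, half-site ablations and random human genomic background sequences. Binding z-scores, from regression-normalized fluorescence, use the random background probes as reference.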

[2] = tested on: LXRa:RXRa (NR concentration 270 nM, RXRa partner concentration 90 nM)
In short: as §1

[3] = tested on: LXRa homodimer (NR concentration 270 nM)
In short: as §1

[4] = tested on: LXRb:RXRa (NR concentration 270 nM, RXRa partner concentration 90 nM)
In short: as §1

[5] = tested on: LXRb homodimer (NR concentration 270 nM)
In short: as §1

[6] = tested on: PPARa:RXRa (NR concentration 270 nM, RXRa partner concentration 90 nM)
In short: as §1

[7] = tested on: PPARg:RXRa (NR concentration 180 nM, RXRa partner concentration 90 nM)
In short: as §1

[8] = tested on: PPARg:RXRa 270nM:90nM, anti-RXR (NR concentration 270 nM, RXRa partner concentration 90 nM)
In short: as §1

[9] = tested on: PPARg:RXRa 30nM:10nM, anti-RXR (NR concentration 30 nM, RXRa partner concentration 10 nM)
In short: as §1

[10] = tested on: PPARg:RXRa 90nM:30nM, anti-RXR (NR concentration 90 nM, RXRa partner concentration 30 nM)
In short: as §1

Sequence | PBM binding z-score [1] | PBM binding z-score [2] | PBM binding z-score [3] | PBM binding z-score [4] | PBM binding z-score [5] | PBM binding z-score [6] | PBM binding z-score [7] | PBM binding z-score [8] | PBM binding z-score [9] | PBM binding z-score [10]
GGAACGAGGGCAAGTTGACAGCAGAGTTTGATGG | 0.854 | 0.43 | -0.472 | 0.324 | -0.45 | 1.69 | 1.15 | 1.35 | 0.346 | 0.686
CAAACTAGGTCAAGGACAGTGAATCTCCGCACGC | 3.5 | 2.6 | 0.383 | 1.84 | 0.431 | 4.98 | 7.68 | 6.71 | 4.3 | 6.04
TCTATTAGTTGATTAGGGCACCCGAAACAGCGGA | 0.613 | 0.698 | 0.336 | 0.367 | 0.572 | 0.646 | 0.343 | 1.83 | 3.73 | 2.91
TTACCAAGGTGAATGGTCGTTGATGCACGCCTTG | 0.766 | 0.485 | -0.417 | 0.403 | -0.853 | 1.35 | 1.32 | 2.39 | 1.14 | 2.06
CATACAGTGTCAGCTAGGCCAGAGTAGGGACGGC | -0.279 | -0.284 | -0.667 | -0.652 | 0.0378 | -0.3 | 0.467 | -0.284 | -0.315 | -0.243
CCAGACCGGTGAGAAGGTAACTCAGCCTCGATTA | -0.29 | 0.0278 | 0.205 | -0.175 | -0.35 | -0.101 | -0.0328 | -0.307 | -0.601 | -0.547
CCGACTGCGGCAAGGTTACCATAACGCACAGCCA | 0.311 | 0.827 | 0.0346 | 0.9 | -0.64 | 1.02 | 0.614 | -0.189 | -0.715 | -0.26
AGAACGAGGGCAATGAGTTGAAAGCACGGGTGGC | 0.345 | 0.43 | -0.528 | -0.0192 | -0.804 | 1.57 | 1.36 | 1.21 | -0.135 | 0.569
CCAGACAGGTGAGAAGTTAACTCAGCCTCGATTA | -0.198 | -0.285 | -0.173 | 0.0436 | -0.306 | 0.706 | 0.596 | 1.25 | -0.0978 | 0.58
CCCACTGGGCCAAAGGTCATTGATTCCAATGCTC | 4.95 | 4.92 | 4.26 | 4.72 | 0.641 | 6.5 | 11.7 | 10.5 | 10.2 | 11
CGTCCAAGGTCAGAGGAGGTCAGTGAAGACAGAT | 6.02 | 5.57 | 2.4 | 4.09 | -0.0595 | 4.82 | 3.53 | 3.88 | 0.854 | 2.48
TGAAGGAGGTTAAAGATCAGGGAACGTGGCGTCG | 2.43 | 2.05 | 0.112 | 1.62 | 0.187 | 3.67 | 4.96 | 5.81 | 4.55 | 6.03
ATCTCTAGGTAACCAGGTTCAGTGAATGCCGAAC | 0.339 | 0.277 | 0.415 | 0.528 | 0.703 | 1.37 | 0.883 | 0.861 | 0.15 | 0.492
TAGCCTAGGTCAGTGGGCCAGTATAGTACGCATC | 0.672 | 0.503 | -0.786 | 0.274 | -0.999 | 2.11 | 2.47 | 2.57 | 0.337 | 1.47
GCTGCTACGTCAACTGATGGTCAGCTAAAGCTCG | -0.601 | -0.63 | -0.84 | -0.799 | -1.1 | -0.483 | -0.201 | -0.736 | -0.808 | -0.829
CGAACTAGGTCAAGTACAGTGAATCTCCGCACGC | 4.5 | 2.83 | 0.474 | 2.32 | 0.607 | 4.85 | 7.57 | 6.29 | 4.41 | 5.92
CCGACTGGGGCATAAGGTTACTATAAGCCAGCCC | 0.52 | 3.57 | 0.0863 | 1.26 | -1.18 | 1.63 | 2.33 | 2.96 | 0.95 | 2.34
TCTGCTAGGTCCACGATGGTCAGCTAATCTGCTA | -0.34 | -0.399 | -0.522 | -0.79 | -0.988 | -0.24 | -0.332 | 0.324 | 1.16 | 0.768
CCTAGCAGGACAATCTGGGTCACTCAAGGCTTGA | 1.05 | 0.686 | -0.28 | 0.742 | -0.672 | 3.31 | 2.44 | 2.26 | 0.245 | 1.56
CCTAGTTGGTCAAGGACACACACGCTATAGGTAC | 0.477 | 0.154 | 0.309 | 0.44 | 0.532 | 0.0552 | 1.12 | 0.49 | 0.287 | 0.489
ACAGACAGGTGAGTGAAGGTAACTCATCTGGACG | 0.0966 | -0.0411 | -0.402 | -0.512 | -0.306 | -0.155 | 0.684 | 0.0954 | 0.12 | -0.143
AGTCAAAGATCATCTAGGTAACGTAAGATATGCT | -0.125 | 0.0142 | -0.0346 | -0.0476 | -0.391 | 0.828 | 1.67 | 1.54 | 0.643 | 1.16
ATATGTAAGTTATCGGGTCATTCAGTTTGCGCAT | 2.13 | 2.33 | 1.43 | 2.61 | 1.02 | 2.93 | 1.83 | 2.22 | 0.702 | 1.72
CGAACGAGGGCCTGAGTTGATAGCAAATGCCGAT | -0.571 | -0.754 | -0.624 | -0.612 | -0.92 | -0.663 | 0.336 | -0.582 | -0.305 | -0.468

Sequence | PBM binding z-score [1] | PBM binding z-score [2] | PBM binding z-score [3] | PBM binding z-score [4] | PBM binding z-score [5] | PBM binding z-score [6] | PBM binding z-score [7] | PBM binding z-score [8] | PBM binding z-score [9] | PBM binding z-score [10]
CAAACTAGGTCACGAAAGGTCAAAGTCGAATGAC | 7.74 | 8.37 | 7.89 | 7.46 | 2.8 | 6.76 | 10.7 | 8.68 | 7.48 | 8.74
CGTCAAAGTTCAACTAAGCTAACGTAAAGCACGC | 6.6 | 6.23 | 4.14 | 4.26 | 2.57 | 5.08 | 4.95 | 5.46 | 1.83 | 4.48
CGTCAAAGTTCGACTAAGGTAACGTAAAGCACGC | 1.87 | 1.33 | 0.0441 | 1.16 | 0.121 | 1.88 | 1.33 | 2.15 | 0.439 | 1.37
TCTATTAGTTGATTAGTGCAACCGAAACAGCGGA | 0.567 | 0.676 | 0.422 | 0.608 | 0.403 | 0.779 | -0.179 | 2.12 | 3.55 | 2.78
TGAATGAGGTTATAGATCAGGGAACGTGGCGTCG | 1.56 | 1.48 | -0.163 | 0.762 | 0.262 | 2.84 | 2.57 | 3.62 | 2.18 | 3.73
ATCGAAAGGTCGAAGCTGAGTATACCCACCCGAA | 4.55 | 3.6 | 0.403 | 2.6 | 0.738 | 4.28 | 2.17 | 2.92 | 0.67 | 1.94
TCTGCTCGGTCAACGATGGTCAGCTAATCTGCTA | 0.568 | 0.372 | -0.251 | -0.449 | -0.425 | 0.275 | -0.279 | 0.898 | 1.25 | 1.09
ATCGACAGGTCGACGAGGTGAGTATACACCGTTT | 0.539 | 0.314 | -0.541 | 0.288 | -0.436 | 1.42 | 1.11 | 0.392 | 0.0912 | -0.0285
CGTCAAAGTTCAACGTAACGTAACAGAAAGCAGC | 6.54 | 5.59 | 2.98 | 3.72 | 1.38 | 4.94 | 4.58 | 4.97 | 2.08 | 3.84
TCATATAGGGAAAGGTGAAAGTCGAACGATATGA | 0.779 | 1.31 | -0.25 | 1.43 | -0.112 | 2.68 | 2.13 | 3.56 | 4.47 | 3.88
CGTCCAAGGTCAGAGAGGTCAGAGAATGCCGAGT | 6.45 | 5.34 | 3.4 | 4.53 | 0.508 | 5.1 | 3.75 | 4.28 | 1.33 | 3
AATACAGGGTAATCGTAGGCCAGAGTACGCACAG | 0.175 | 1.34 | -0.0914 | 0.309 | -0.0115 | 0.447 | 1.25 | 0.792 | 0.499 | 0.377
GCTAGCAGGCCAATTGGGTCACTCAATGACGGGC | -0.057 | -0.159 | -0.545 | -0.122 | -1.32 | 1.83 | 1.01 | 1.14 | -0.473 | 0.444
CCGGACAGGTGAAAGGTAACTCAGTCTGGTACGC | 0.736 | 0.472 | -0.206 | 0.874 | -0.858 | 3.17 | 4.79 | 5.2 | 3.2 | 5.45
GTACCAAGGGGAATAGGTCGTTGATGAGTAGGCG | -0.0504 | 0.00136 | -0.0435 | 0.269 | -0.418 | 1.3 | 0.915 | 1.15 | 0.0532 | 0.835
TCGAGTAGGTTACCAATGGGGCATTCAACTTTCT | 0.374 | 1.64 | -0.293 | 1.55 | 0.172 | 1.67 | 0.652 | 1.67 | 1.26 | 1.67
CCTCGGAGGACAGAAGGTGAGAGCTGTCCGCTTT | 0.177 | 0.159 | -0.939 | -0.679 | -0.923 | -0.0914 | -0.442 | -0.325 | -0.929 | -0.465
AGTCAAAGATCACTAGGTAACGTAAGATTCAGCT | -0.239 | 0.0788 | -0.206 | 0.152 | -0.329 | 1.52 | 2.34 | 2.95 | 0.876 | 2.3
ATCTCTAGGTAAAGTTCAGTGAGAGATCGATAGA | 1.25 | 1.82 | 1.42 | 0.981 | 0.57 | 2.42 | 3.37 | 3.95 | 2.06 | 3.46
GCTAGTTGTTCAGTAAAAGGTCACACACCGGTCG | 3.26 | 4.29 | 4.24 | 4.06 | 0.882 | 4.13 | 1.84 | 3.57 | 1.49 | 3.27
CCTCGGAGGACAACAGGAGGTCAGATCTGCCAGA | 1.11 | 2.26 | 2.76 | 1.83 | -0.568 | 1.91 | 0.67 | 0.241 | -0.484 | -0.22
TCTTGTAGATCAAAGGTTAAGGAAGCCGAAGCCT | 1.76 | 1.94 | 0.12 | 1.9 | -0.272 | 4.8 | 7.91 | 7.99 | 7.63 | 8.41
TAGCCTAGGTCATTGGGGCAGTATAGTACGCATC | 4.67 | 3.57 | 1.22 | 3.42 | 0.997 | 4.2 | 4.24 | 4.06 | 1.15 | 3.06
AGAATGAGGTTATACGTAGATCAGGGAAGAAAGT | 2.37 | 1.99 | 0.0175 | 1.7 | 0.71 | 3.18 | 2.1 | 2.02 | 0.854 | 1.48

From the supplement of paper PMC6555819
